# Reference: PubChem BioAssay (NCATS)
# Records with an inconclusive call do not appear. Activity calls are given as the source filed them. Unless noted, calls follow the shape of the dose curve; as a rule, active = well fitted activation curve with a large enough effect in the main read-out, with a control signal flat (not every such curve was filed as active); inconclusive = small, poorly fitted or top-dose-only effect, or effect the other way, or a change in a side signal; inactive = flat fitted curve, though single readings scatter.
# Target: 3',5'-cyclic-AMP phosphodiesterase 4B (Homo sapiens) (UniProt Q07343)
# Sequence (Q07343 whole entry, looked up): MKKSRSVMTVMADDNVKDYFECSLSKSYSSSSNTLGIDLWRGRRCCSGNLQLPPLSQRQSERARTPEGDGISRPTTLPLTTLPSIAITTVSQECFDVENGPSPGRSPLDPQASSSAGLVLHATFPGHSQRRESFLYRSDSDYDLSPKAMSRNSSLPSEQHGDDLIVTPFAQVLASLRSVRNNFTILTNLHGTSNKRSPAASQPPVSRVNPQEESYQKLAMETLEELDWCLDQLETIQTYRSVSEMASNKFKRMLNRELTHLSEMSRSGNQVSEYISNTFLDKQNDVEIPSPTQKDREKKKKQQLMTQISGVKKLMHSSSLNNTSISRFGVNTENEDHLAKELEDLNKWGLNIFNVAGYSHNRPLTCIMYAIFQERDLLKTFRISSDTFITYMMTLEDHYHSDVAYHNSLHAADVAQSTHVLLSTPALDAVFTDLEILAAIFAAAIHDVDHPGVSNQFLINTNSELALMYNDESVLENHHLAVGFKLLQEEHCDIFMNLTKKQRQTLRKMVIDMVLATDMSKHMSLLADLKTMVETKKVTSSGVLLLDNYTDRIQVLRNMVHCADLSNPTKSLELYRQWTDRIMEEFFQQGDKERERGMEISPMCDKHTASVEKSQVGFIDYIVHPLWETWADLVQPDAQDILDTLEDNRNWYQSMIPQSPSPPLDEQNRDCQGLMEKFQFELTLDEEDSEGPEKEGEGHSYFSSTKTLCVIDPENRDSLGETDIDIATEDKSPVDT
# Assay: qHTS Assay for Inhibitors of PDE-IV (AID 607); also: % of control where 0% means no effect
# Settings: HEK293 ACTOne CNG channel cells, membrane potential fluorescence; series mostly up to 22.9 µM; activation (PDE inhibition): at the top concentration
# Outline: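 The readout is membrane depolarisation from a cAMP-sensing CNG channel, detected with a potential dye at ex 535/em 590. Cells were HEK293-derived (endogenous PDE-IV) at 1000 cells/well, titrated up to 22.9 uM final.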
row,SMILES,activation (PDE inhibition)
1,Cc1cccc(CNc2ncnc3ccc(-c4ccc(C(=O)N(C)C)cc4)cc23)c1,-2.87% (inactive)
2,O=[N+]([O-])c1ccc(S(=O)(=O)Cc2ccccc2)c2nonc12,-8.05% (inactive)
3,CCN(CC)CCN1c2ccccc2Sc2ccc3ccccc3c21,0.841% (inactive)
4,Oc1c(C(O)(c2ccccc2)c2ccc3ccccc3c2O)ccc2ccccc12,-5.69% (inactive)
5,Nc1nc(Sc2ccc([N+](=O)[O-])c3nonc23)c2[nH]cnc2n1,-4.12% (inactive)
6,C[C@@H]1CCCN(C[C@@H](O)CN2CCCc3ccccc32)C1,1.36% (inactive)
7,CN(C)CCCN1c2ccccc2Sc2ccc3ccccc3c21,-2.61% (inactive)
8,CN(C)CCCN1c2ccc3ccccc3c2Sc2cccc(Cl)c21,-4.82% (inactive)
9,O=C1c2ccccc2C(O)(O)[C@@]1(O)[C@]1(O)C(=O)c2ccccc2C1(O)O,-4.48% (inactive)
10,CC(=O)Nc1ccc(Cc2ccc3[nH]c(=O)cc(C)c3c2)cc1,9.85% (inactive)
11,ClC(=Nc1cccc2ccccc12)N(c1ccccc1)c1ccccc1,-3.68% (inactive)
12,CC(=O)Nc1nc(NC(C)=O)c2[nH]c(CO)nc2n1,0.953% (inactive)
13,OCCCNc1ncnc2[nH]ncc12,2.8% (inactive)
14,COc1ccc(C(=O)[C@H](Br)[C@H](Br)C(=O)O)cc1,9.53% (inactive)
15,C[N+](C)([O-])CCC=C1c2ccccc2CCc2ccccc21,9.91% (inactive)
16,O=C1C(Cl)=C(Sc2nnc3c4ccccc4c4ccccc4c3n2)C(=O)c2ccccc21,2.21% (inactive)
17,CC(CC(=O)O)(CC(=O)O)c1ccccc1,3.66% (inactive)
18,CN(C)CCCn1c2c3ccccc3ccc2c2oc(=O)c3ccccc3c21,-12.4% (inactive)

row,SMILES,activation (PDE inhibition)
1,COc1cccc2c1[C@H](CO)N1[C@H](C#N)[C@@H]3C[C@H](C(=O)O)[C@@H]([C@@H]1C2)N3C,-0.435% (inactive)
2,Cc1ccc(-c2nc(-c3nccc4ccccc34)oc2-c2ccccc2)cc1,21.7% (inactive)
3,Oc1ccc2ccccc2c1CN(Cc1c(O)ccc2ccccc12)C1CCCCC1,-1.39% (inactive)
4,CCC1=C(C[C@H]2NCCc3ccccc32)C[C@@H]2c3cc(OC)c(OC)cc3CCN2C1,19.5% (inactive)
5,CN1CCN(c2ncc3nc(-c4ccccc4)c(=O)n(Cc4ccc(F)cc4)c3n2)CC1,6.56% (inactive)
6,CN(C)c1ccc(N=Nc2cccc3ccoc23)cc1,-5.58% (inactive)
7,Nc1ncnc2c([C@@H]3O[C@@H](CO)[C@H](O)[C@@H]3O)nsc12,-15.9% (inactive)
8,COc1ccc(-c2csc3c2[N+]2=CCC=C2C3=O)cc1,7.35% (inactive)
9,CN(C)CCCN1c2ccc(O)cc2Sc2ccc(Cl)cc21,-8.02% (inactive)
10,N[C@@](CCc1ccccc1)(C(=O)O)c1ccccc1,-5.32% (inactive)
11,C=C(C)COc1ccc2c(c1)CCC1C2CC[C@]2(C)C(=O)/C(=N/O)CC12 (some centres undefined),-1.12% (inactive)
12,O=C1c2ccccc2-c2cc([N+](=O)[O-])c([N+](=O)[O-])cc21,-23.9% (inactive)
13,COc1ccc2nc3cc(Cl)ccc3c(Nc3ccc(O)c(CN4CCN(C)CC4)c3)c2c1,-4.65% (inactive)
14,C[C@@]12CC[C@@H]3[C@@H](CC[C@H]4C[C@@H](O)CC[C@]43C)[C@H]1CC[C@@H]2c1cc(C(F)(F)F)n[nH]1,17.4% (inactive)
15,COc1ccc2c(c1)N(CC[C@H]1CCCCN1C)c1ccccc1S2,3.46% (inactive)
16,CSc1ccc2c(c1)N(CCCN(C)C)c1ccccc1S2,-3.66% (inactive)
17,CC(=O)O[C@H]1CC[C@@]2(C)C(=CC[C@@H]3[C@@H]4CC[C@H](c5cc(C(F)(F)F)n(C(C)=O)n5)[C@]4(C)CC[C@@H]32)C1,2.8% (inactive)

# Target: Cytochrome P450 2C9 (Homo sapiens) (UniProt P11712)
# Sequence (P11712 whole entry, looked up): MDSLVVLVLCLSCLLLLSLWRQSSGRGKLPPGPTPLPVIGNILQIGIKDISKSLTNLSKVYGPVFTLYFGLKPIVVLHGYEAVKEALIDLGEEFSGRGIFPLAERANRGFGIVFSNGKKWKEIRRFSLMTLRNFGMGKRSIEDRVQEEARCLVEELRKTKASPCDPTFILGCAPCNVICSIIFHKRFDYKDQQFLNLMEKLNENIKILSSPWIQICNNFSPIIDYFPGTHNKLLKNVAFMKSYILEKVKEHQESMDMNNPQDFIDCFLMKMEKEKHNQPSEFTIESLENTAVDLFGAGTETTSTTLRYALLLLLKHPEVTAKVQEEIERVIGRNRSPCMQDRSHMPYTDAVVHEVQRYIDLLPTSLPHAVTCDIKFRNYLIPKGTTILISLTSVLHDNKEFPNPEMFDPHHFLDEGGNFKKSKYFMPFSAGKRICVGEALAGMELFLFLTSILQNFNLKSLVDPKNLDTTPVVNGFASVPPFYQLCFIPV
# Assay: qHTS Assay for Inhibitors and Substrates of Cytochrome P450 2C9 (AID 883; active = well fitted curve in the direction sought with a large enough effect; an effect the other way counts as inactive or inconclusive; also: nearly all actives have a fitted effect of over 60% in size; also: potency is read from the fitted curve at half-maximal effect; as to activity change, negative = inhibition: % is scaled to controls: 0 for no effect and ±100 for the full control effect)
# Settings: recombinant CYP2C9, luciferin-H luminescence, 60 min; series mostly up to 11.4 µM; activity change, negative = inhibition: at the top concentration
# Outline: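 A luminogenic readout tracked human CYP2C9 (10nM) converting deoxyluciferin (100uM, at KM) in 25mM KPO4 during 60 min at 37C with regenerated NADPH. Values normalized to 57uM sulphaphenazole as complete inhibition.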
SMILES,Potency,"activity change, negative = inhibition"
O=[N+]([O-])c1ccc(S(=O)(=O)Cc2ccccc2)c2nonc12,316 nM (active),–
Oc1c(C(O)(c2ccccc2)c2ccc3ccccc3c2O)ccc2ccccc12,794 nM (active),–
Nc1nc(Sc2ccc([N+](=O)[O-])c3nonc23)c2[nH]cnc2n1,3160 nM (active),–
O=C1c2ccccc2C(O)(O)[C@@]1(O)[C@]1(O)C(=O)c2ccccc2C1(O)O,–,4.77% (inactive)
ClC(=Nc1cccc2ccccc12)N(c1ccccc1)c1ccccc1,3160 nM (active),–
N#Cc1c(NC(=O)C(F)(F)F)sc2c3c(=O)c4ccccc4c(=O)c=3oc3ccccc3c12,50.1 nM (active),–

# Target: Cytochrome P450 3A4 (Homo sapiens) (UniProt P08684)
# Sequence (P08684 whole entry, looked up): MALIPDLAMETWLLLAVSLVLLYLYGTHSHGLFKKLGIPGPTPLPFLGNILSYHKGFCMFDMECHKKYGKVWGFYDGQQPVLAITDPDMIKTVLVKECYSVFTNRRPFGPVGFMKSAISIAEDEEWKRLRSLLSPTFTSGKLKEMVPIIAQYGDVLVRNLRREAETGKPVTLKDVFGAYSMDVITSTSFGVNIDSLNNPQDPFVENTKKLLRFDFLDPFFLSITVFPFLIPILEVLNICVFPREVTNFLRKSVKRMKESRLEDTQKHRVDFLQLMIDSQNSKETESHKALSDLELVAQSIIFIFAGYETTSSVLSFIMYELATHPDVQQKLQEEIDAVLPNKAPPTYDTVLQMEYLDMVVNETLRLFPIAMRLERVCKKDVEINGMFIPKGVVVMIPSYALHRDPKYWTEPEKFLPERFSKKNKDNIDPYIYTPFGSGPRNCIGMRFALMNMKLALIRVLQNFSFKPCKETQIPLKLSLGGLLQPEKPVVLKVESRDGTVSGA
# Assay: qHTS Assay for Inhibitors and Substrates of Cytochrome P450 3A4 (AID 884; active = well fitted curve in the direction sought with a large enough effect; an effect the other way counts as inactive or inconclusive; also: nearly all actives have a fitted effect of over 50% in size; also: potency is read from the fitted curve at half-maximal effect; as to activity change, negative = inhibition: % is scaled to controls: 0 for no effect and ±100 for the full control effect)
# Settings: recombinant CYP3A4, Luciferin-PPXE luminescence; series mostly up to 57.1 µM; activity change, negative = inhibition: at the top concentration
# Outline: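 Luminescent readout of luciferin produced by CYP3A4 (20 nM) dealkylation of Luciferin-PPXE, 25 uM (its KM). NADPH-driven reaction ran 60 min at RT after 10 min compound preincubation; data scaled to 57 uM ketoconazole as 100% inhibition.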
SMILES,Potency,"activity change, negative = inhibition"
Cc1cccc(CNc2ncnc3ccc(-c4ccc(C(=O)N(C)C)cc4)cc23)c1,2000 nM (active),–
O=C1c2ccccc2C(O)(O)[C@@]1(O)[C@]1(O)C(=O)c2ccccc2C1(O)O,–,11.5% [at 11.4 µM] (inactive)
C[N+](C)([O-])CCC=C1c2ccccc2CCc2ccccc21,1260 nM (active),–
COCCn1c(=O)c(CCc2ccccc2)nc2cnc(Oc3cccc(Cl)c3)nc21,794 nM (active),–

# Target: Cytochrome P450 3A4 (Homo sapiens) (UniProt P08684)
# Assay: qHTS Assay for Activators of Cytochrome P450 3A4 (AID 885; active = well fitted curve in the direction sought with a large enough effect; an effect the other way counts as inactive or inconclusive; also: nearly all actives have a fitted effect of over 65% in size)
# Settings: recombinant CYP3A4, Luciferin-PPXE luminescence, 60 min; series mostly up to 11.4 µM; activity change, positive = activation: at the top concentration
# Outline: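 Activators are scored by enhanced luminescence from CYP3A4 conversion of luciferin-PPXE (25uM, equal to KM) to luciferin, after 60 min at RT with an NADPH-regenerating system.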
row,SMILES,"activity change, positive = activation"
1,Cc1cccc(CNc2ncnc3ccc(-c4ccc(C(=O)N(C)C)cc4)cc23)c1,-112% [at 57.1 µM] (inactive)
2,ClC(=Nc1cccc2ccccc12)N(c1ccccc1)c1ccccc1,-43.5% (inactive)
3,C[N+](C)([O-])CCC=C1c2ccccc2CCc2ccccc21,-84.3% (inactive)
4,COCCn1c(=O)c(CCc2ccccc2)nc2cnc(Oc3cccc(Cl)c3)nc21,-82.1% [at 57.1 µM] (inactive)
5,O=C1C(Cl)=C(Sc2nnc3c4ccccc4c4ccccc4c3n2)C(=O)c2ccccc21,-31.2% (inactive)
6,Cc1ccc(-c2nc(-c3nccc4ccccc34)oc2-c2ccccc2)cc1,-34.4% (inactive)
7,C[C@H]1CC(C)(C)C[C@@](OCCN2CCCCC2)(c2ccccc2)C1,-38% (inactive)
8,CN(C)c1ccc(N=Nc2cccc3ccoc23)cc1,-30.8% (inactive)
9,COc1ccc(-c2csc3c2[N+]2=CCC=C2C3=O)cc1,-57.7% (inactive)
